The structures appear in SMILES notation. Compounds without any hit were thinned out: in the full panel of roughly 83,000, 20% have a hit.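 Method: cells in 96-well plates; compound added at one concentration; 48 h incubation; percent growth measured; values under 10 scored active.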 Unmarked numbers belong to inactive results. Calls of active or inactive are those of the source.

Among the data in PubChem BioAssay (NCI) are growth values, retold here.

Among the test systems are NCI-H23 lung; NCI-H226 lung; NCI-H322M lung; HOP-62 NSCLC; NCI-H460 lung; HOP-92 NSCLC; NCI-H522 lung; A549/ATCC NSCLC; 786-0 renal; COLO 205 colon; DU-145 prostate; K-562 leukemia; MALME-3M melanoma; MDA-MB-231 breast; RXF 393 renal; SF-268 CNS; SF-295 CNS; SF-539 CNS; UACC-257 melanoma; M14 melanoma.
Test in all cases: NCI-60 one-dose screen, 48 h (100 = growth as untreated, 0 = no growth, -100 = all killed)
Common to all, as to settings: 10 µM unless noted

As to `Cc1cc(C)c(O)c(C(=O)CC(Br)C(=O)O)c1` (stereo not given), the growth is 96.4% with NCI-H23 lung; 106% with NCI-H226 lung; 101% in the test with NCI-H322M lung; 106% with HOP-62 NSCLC; 108% in the test on NCI-H460 lung; 88.1% in the test with HOP-92 NSCLC. In addition, the growth in the test with NCI-H522 lung was 81.7%; with A549/ATCC NSCLC, 99.3%; in the test on 786-0 renal it was 86.2%; in the test with COLO 205 colon, 116%; in the test with DU-145 prostate it was 95.3%; with K-562 leukemia it was 84.5%. Further, the growth with MALME-3M melanoma is 111%; with MDA-MB-231 breast, 121%; in the test on RXF 393 renal, 119%; in the test with SF-268 CNS, 95.9%; in the test with SF-295 CNS, 101%; in the test with SF-539 CNS, 91.2%. In addition, the growth in the test on UACC-257 melanoma was 96.2%; with M14 melanoma it was 95.1%.
Regarding `CC(C)(C)OC(=O)NCc1cccc(N=C=S)c1`, the growth with NCI-H23 lung was 55.3%; with NCI-H226 lung, 80.6%; in the test with NCI-H322M lung, 65.7%; in the test with HOP-62 NSCLC it was 57.8%; in the test with NCI-H460 lung, 63.8%; in the test on HOP-92 NSCLC it was -0.561% (active). Also, the growth in the test on NCI-H522 lung is 12.8%; with A549/ATCC NSCLC it was 69.2%; in the test on 786-0 renal, 54.9%; in the test on COLO 205 colon, 38.5%; in the test with DU-145 prostate, 55.7%; with K-562 leukemia, 37.3%. Further, the growth in the test on MALME-3M melanoma was 29.9%; in the test with MDA-MB-231 breast, 75.4%; with RXF 393 renal it was -15.7% (active); in the test on SF-268 CNS, 47.2%; with SF-295 CNS, 21%; in the test with SF-539 CNS, 3.66% (active). Moreover, the results for the growth in the test on UACC-257 melanoma and with M14 melanoma were 39.4% and 49.3%, respectively.
Turning to `O=c1nc(N2CCOCC2)oc2c(-c3cccc4ccccc34)cccc12`, the growth is 89.3% with NCI-H23 lung; 66.6% in the test on NCI-H226 lung; 90.8% with NCI-H322M lung; 80.8% in the test with HOP-62 NSCLC; 110% with NCI-H460 lung; 60.1% with HOP-92 NSCLC. Further, the growth was 82% in the test on NCI-H522 lung; 85.6% in the test on A549/ATCC NSCLC; 74.4% in the test with 786-0 renal; 103% in the test with COLO 205 colon; 97.7% in the test with DU-145 prostate; 90.1% with K-562 leukemia. The growth was 75.2% in the test with MALME-3M melanoma; 93.5% in the test on MDA-MB-231 breast; 61.1% with RXF 393 renal; 80.6% in the test on SF-268 CNS; 89.2% in the test on SF-295 CNS; 85% in the test on SF-539 CNS. Moreover, the growth in the test on UACC-257 melanoma is 96.5%; in the test with M14 melanoma, 93.2%.
As for `CC(C)(C)NCC(O)COc1c(Br)c(Br)c(Br)c2c1OC(C)(C)C2` (stereo not given), the growth is -0.995% (active) with NCI-H23 lung; 42.5% in the test on NCI-H226 lung; -19.3% (active) in the test with NCI-H322M lung; -84.9% (active) in the test on HOP-62 NSCLC; -63.7% (active) with NCI-H460 lung; -57.7% (active) in the test on HOP-92 NSCLC. For the same molecule, the growth with NCI-H522 lung was -76.8% (active); in the test with A549/ATCC NSCLC it was -71.9% (active); in the test with 786-0 renal, -91.6% (active); in the test with COLO 205 colon it was -58.3% (active); with DU-145 prostate, -59.5% (active); in the test with K-562 leukemia, -34.9% (active). Further, the growth with MALME-3M melanoma is -82.8% (active); in the test with MDA-MB-231 breast, -65.6% (active); with RXF 393 renal, -52.5% (active); in the test with SF-268 CNS, 4.14% (active); in the test on SF-295 CNS, -63% (active); in the test with SF-539 CNS, -84.5% (active). Further, the results for the growth in the test on UACC-257 melanoma and in the test on M14 melanoma were 107% and -72.6% (active), respectively.
Turning to `CCC(N)(C(=O)O)c1ccc(F)cc1` (stereo not given), the growth in the test with NCI-H23 lung is 102%; in the test on NCI-H226 lung, 106%; in the test on NCI-H322M lung, 113%; in the test with HOP-62 NSCLC it was 104%; with NCI-H460 lung, 106%; with HOP-92 NSCLC, 93.9%. Further, the growth was 90.2% with NCI-H522 lung; 81.5% in the test with A549/ATCC NSCLC; 99.9% with 786-0 renal; 105% with COLO 205 colon; 108% in the test with DU-145 prostate; 91.9% in the test on K-562 leukemia. Moreover, the growth is 112% in the test on MALME-3M melanoma; 110% with MDA-MB-231 breast; 123% in the test on RXF 393 renal; 102% with SF-268 CNS; 108% with SF-295 CNS; 109% in the test with SF-539 CNS. The growth in the test with UACC-257 melanoma is 86.2%; with M14 melanoma, 103%.
Turning to `O=[N+]([O-])c1cccc2cc(S(=O)(=O)O)ccc12`, the growth is 105% with NCI-H23 lung; 103% with NCI-H226 lung; 107% with NCI-H322M lung; 98.8% in the test on HOP-62 NSCLC; 110% with NCI-H460 lung; 85% in the test with HOP-92 NSCLC. The growth was 83.8% with NCI-H522 lung; 74.2% in the test on A549/ATCC NSCLC; 100% in the test with 786-0 renal; 105% in the test with COLO 205 colon; 105% in the test with DU-145 prostate; 80.7% with K-562 leukemia. Further, the growth in the test with MALME-3M melanoma is 102%; with MDA-MB-231 breast it was 105%; in the test with RXF 393 renal, 122%; in the test on SF-268 CNS, 104%; in the test with SF-295 CNS, 104%; in the test on SF-539 CNS it was 99.4%. Further, the growth in the test with UACC-257 melanoma was 91.9%; in the test with M14 melanoma it was 107%.
As for `CCOC(=O)c1noc2c1CCc1cn(Cc3cc(OC)cc(OC)c3)cc1-2`, the growth was 97.6% with NCI-H23 lung; 101% in the test on NCI-H226 lung; 102% with NCI-H322M lung; 95.6% in the test with HOP-62 NSCLC; 109% with NCI-H460 lung; 104% with HOP-92 NSCLC. The growth in the test with NCI-H522 lung is 46.5%; with A549/ATCC NSCLC, 103%; with 786-0 renal it was 101%; in the test on COLO 205 colon it was 115%; with DU-145 prostate it was 104%; with K-562 leukemia, 102%. The growth in the test on MALME-3M melanoma is 107%; in the test on MDA-MB-231 breast it was 117%; in the test on RXF 393 renal, 113%; with SF-268 CNS it was 96.8%; in the test on SF-295 CNS, 95.3%; with SF-539 CNS, 98.8%. Further, the growth in the test with UACC-257 melanoma and in the test on M14 melanoma was 101% in each case.
Take `Nc1nc(=S)ss1`: the growth is 98.7% in the test with NCI-H23 lung; 103% with NCI-H226 lung; 100% in the test with NCI-H322M lung; 97.3% with HOP-62 NSCLC; 110% in the test with NCI-H460 lung; 98.7% in the test with HOP-92 NSCLC. Moreover, the growth in the test on NCI-H522 lung is 94.2%; in the test on A549/ATCC NSCLC, 97.5%; with 786-0 renal, 107%; in the test on COLO 205 colon it was 112%; with DU-145 prostate, 116%; in the test on K-562 leukemia it was 98.1%. The growth in the test on MALME-3M melanoma is 111%; in the test with MDA-MB-231 breast it was 112%; in the test with RXF 393 renal it was 101%; in the test with SF-268 CNS it was 108%; in the test on SF-295 CNS it was 102%; in the test on SF-539 CNS, 111%. The growth was 90.2% in the test with UACC-257 melanoma and 101% in the test with M14 melanoma.
